How the values were obtained:
Details in all cases: concentration: 1 μM, replicates: in singlicate; n = 1
ERK1 = tested on: T1, ERK1
T1 construct: gene MAPK3

ERK2 = tested on: T2, ERK2
T2 construct: gene MAPK1

ERK3 = tested on: T3, ERK3
T3 construct: gene MAPK6

ERK4 = tested on: T4, ERK4
T4 construct: gene MAPK4

ERK5 = tested on: T5, ERK5
T5 construct: gene MAPK7

ERK8 = tested on: T6, ERK8
T6 construct: gene MAPK15

ERN1 = tested on: ERN1
FAK = tested on: T7, FAK
T7 construct: gene PTK2

FER = tested on: FER
FES = tested on: FES
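Note: KINOMEscan kinase panel screen.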

SMILES | %Inh (ERK1) [%] | %Inh (ERK2) [%] | %Inh (ERK3) [%] | %Inh (ERK4) [%] | %Inh (ERK5) [%] | %Inh (ERK8) [%] | %Inh (ERN1) [%] | %Inh (FAK) [%] | %Inh (FER) [%] | %Inh (FES) [%]
O=C(O)C(F)(F)F.O=c1[nH]ccc2nc(N[C@@H]3CCNC3)nc(Nc3ccc4c(c3)S(=O)(=O)CC4)c12 [GSK2181306] | 55 | 61 | 78 | 28 | 17 | 5 | 39 | 84 | 75 | 16
Cl.N#CCc1ccc(Nc2nccc(Nc3ccc(Oc4ccccc4)cc3)n2)cc1 [GW639905] | 0 | 0 | 0 | 0 | 0 | 35 | 10 | 0 | 0 | 0
Cc1cccc(Nc2nc(NCCN)ncc2C(N)=O)c1 [GSK1292139] | 0 | 0 | 79 | 33 | 0 | 0 | 16 | 5 | 49 | 0
CN(C)c1ncnc2nc[nH]c12 [SKF-31736] | 0 | 0 | 0 | 0 | 0 | 14 | 48 | 0 | 0 | 0
Cc1ccccc1CC(=O)N1CCc2cc(-c3cn(C)c4ncnc(N)c34)ccc21 [GSK2603346] | 0 | 0 | 0 | 0 | 0 | 30 | 1 | 0 | 17 | 0
Cc1cc(-c2ccnc(Nc3cccc(C#N)c3)n2)cc(C)c1O [GSK1440913] | 0 | 0 | 75 | 1 | 0 | 99.1 | 0 | 0 | 7 | 28
Nc1ncnc2scc(-c3ccc(NC(=O)Cc4cc(F)ccc4F)cc3)c12.O=C(O)C(F)(F)F [SB-731254-M] | 0 | 0 | 0 | 11 | 28 | 0 | 34 | 4 | 4 | 0
COc1cccc2c(-c3ccncc3)c(-c3ccc(F)cc3)nn12 [GW468513] | 5 | 0 | 0 | 0 | 0 | 16 | 0 | 0 | 13 | 1
N#Cc1cnc2cc(-c3cnc(CNCCN4CCOCC4)s3)ccc2c1Nc1ccc(Oc2ccccc2)cc1 [GW664114] | 0 | 0 | 0 | 48 | 0 | 0 | 21 | 0 | 82 | 94.9
Cc1ccc(Nc2ccnc(Nc3ccc(C)c(F)c3)n2)cc1O.Cl [GW582868] | 0 | 0 | 0 | 0 | 26 | 43 | 0 | 0 | 1 | 0
COc1cccc(NC(=O)NCCNc2ccnc(Nc3ccc(F)cc3)n2)c1 [GSK1379879] | 0 | 0 | 4 | 25 | 0 | 0 | 0 | 0 | 8 | 0
Nc1ncc(-c2ccc3nccc(-c4ccncc4)c3c2)cc1S(=O)(=O)N1CCCCC1 [GSK1693850] | 0 | 0 | 0 | 13 | 11 | 38 | 1 | 0 | 32 | 0
CC(C)NCC(Cc1ccccc1)NC(=O)c1cc(Br)c(-c2ccnc3[nH]ccc23)s1.Cl.Cl (stereo not drawn) [GSK1383281] | 11 | 0 | 0 | 0 | 0 | 2 | 0 | 20 | 0 | 0
COc1cccc(-c2nc(-c3ccccc3)[nH]c2-c2ccncc2)c1 [SB-610250] | 0 | 0 | 4 | 21 | 14 | 0 | 20 | 0 | 0 | 0
CN1CCN(Cc2ccc(NC(=O)Nc3ccc(N(C)c4ccnc(Nc5ccc(CS(C)(=O)=O)cc5)n4)cc3)cc2)CC1.Cl [GW827654] | 0 | 0 | 0 | 0 | 0 | 78 | 58 | 46 | 45 | 21
Fc1cc(Cl)ccc1Nc1ccnc2cc(-c3ccc(CN4CCSCC4)o3)ccc12 [GW560106] | 17 | 0 | 0 | 0 | 0 | 0 | 6 | 0 | 37 | 0
CC(=O)Nc1cn2nc(Oc3cccc(NC(=O)c4cccc(C(F)(F)F)c4)c3)ccc2n1 | 0 | 0 | 0 | 0 | 0 | 19 | 0 | 13 | 3 | 0

SMILES | %Inh (ERK1) [%] | %Inh (ERK2) [%] | %Inh (ERK3) [%] | %Inh (ERK4) [%] | %Inh (ERK5) [%] | %Inh (ERK8) [%] | %Inh (ERN1) [%] | %Inh (FAK) [%] | %Inh (FER) [%] | %Inh (FES) [%]
CCNC(=O)/C=C/c1n[nH]c2cc(Sc3ccccc3C(=O)NC)ccc12 | 8 | 43 | 13 | 15 | 3 | 28 | 15 | 0 | 4 | 24
O=C(O)C(F)(F)F.O=c1[nH]ccc2nc(N[C@@H]3CCNC3)nc(Nc3cc(Cl)cc(Cl)c3)c12 [GSK2188764] | 41 | 51 | 6 | 37 | 41 | 15 | 28 | 41 | 55 | 0
COC(=O)Nc1nc2cc(Oc3ccc(NC(=O)Nc4cccc(SC)c4)cc3)ccc2[nH]1.Cl [GW697999] | 0 | 0 | 0 | 8 | 0 | 55 | 0 | 0 | 13 | 0
Fc1cc(Cl)ccc1Nc1ccnc2cc(-c3ccc(CN4CCOCC4)o3)ccc12 [GW560109] | 12 | 0 | 0 | 0 | 0 | 19 | 16 | 0 | 6 | 0
COC(=O)Nc1nc2ccc(Oc3ccc(NC(=O)Nc4cc(C(F)(F)F)ccc4F)cc3)cc2[nH]1.Cl [GW654607] | 0 | 6 | 16 | 0 | 0 | 97.6 | 10 | 0 | 0 | 0
Cl.Cl.NCC(NC(=O)c1cc(-c2cccnc2)c(-c2ccnc3[nH]ccc23)s1)c1ccccc1 (stereo not drawn) [GSK1323434] | 0 | 8 | 3 | 33 | 0 | 16 | 6 | 0 | 50 | 44
Cc1ccc(NC(=O)c2ccc(Cl)c(Cl)c2)cc1-c1ccc(C(=O)Nc2ccncc2)cc1 [GSK1398460] | 5 | 2 | 0 | 13 | 0 | 0 | 0 | 0 | 34 | 0
CCn1c(-c2nonc2N)nc2c(-c3ccccc3)ncc(OCCCN)c21.O=C(O)C(F)(F)F.O=C(O)C(F)(F)F [GSK260205] | 0 | 0 | 0 | 0 | 0 | 0 | 11 | 0 | 10 | 0
CNc1nccc(-c2ccc3c(N)n[nH]c3c2)n1 [GSK2206003] | 3 | 0 | 0 | 32 | 9 | 28 | 4 | 0 | 25 | 1
Cn1cc(-c2ccc3c(c2)CCN3C(=O)Cc2cc(F)cc(F)c2F)c2c(N)ncnc21 [GSK2634140] | 9 | 9 | 0 | 0 | 0 | 0 | 11 | 5 | 39 | 0
Cc1cc(-c2c(-c3ccc(F)cc3)ncn2CCCN2CCOCC2)nc(N)n1 [SB-222517] | 4 | 21 | 0 | 0 | 0 | 6 | 0 | 0 | 16 | 35
Nc1cccc(-c2ccc3c(N)n[nH]c3c2)c1 [GSK2193613] | 0 | 0 | 11 | 14 | 0 | 15 | 4 | 16 | 11 | 16
O=C(Nc1n[nH]c2nc(-c3cccc(O)c3)ccc12)C1CC1 [SB-711805] | 0 | 0 | 0 | 0 | 47 | 42 | 0 | 0 | 36 | 0
CN(C)CCNS(=O)(=O)c1ccc(-c2ccnc3[nH]ccc23)cc1 [GSK977620] | 2 | 1 | 3 | 10 | 0 | 0 | 8 | 0 | 41 | 0
CN(C)CCOc1ccc(-c2cc(-c3ccc(Cl)c(O)c3)c(-c3ccncc3)[nH]2)cc1.Cl.Cl [SB-684387] | 0 | 0 | 0 | 40 | 13 | 7 | 39 | 0 | 10 | 10
COc1cc(Nc2nccc(N3CCC(NS(=O)(=O)c4ccc(NC(C)=O)cc4)CC3)n2)cc(OC)c1OC [GSK1379825] | 0 | 0 | 83 | 0 | 0 | 29 | 0 | 0 | 6 | 48

Reference: publication PMC5540273 (PLoS ONE, 2017)
